Data on 43 compounds can be found in PubChem BioAssay AID1211 (NMMLSC, 2008).

Calls of active or inactive are those of the source. The rule behind the calls is not given here.

The test deals with Estrogen receptor (Homo sapiens) (UniProt P03372). Put plainly: displacement of fluorescent estrogen from ERalpha – cell-based, Cos7 ERalpha-GFP, flow cytometry, primary screen (AID 1211).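 Note: 0% = DMSO vehicle wells and 100% = no E2-Alexa633 signal left.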 To be noted: fluorescent ligand competition, stronger effect = higher value. (A flow cytometer gives signals particle by particle.)
Estrogen receptor (Homo sapiens), sequence (P03372 whole entry, looked up): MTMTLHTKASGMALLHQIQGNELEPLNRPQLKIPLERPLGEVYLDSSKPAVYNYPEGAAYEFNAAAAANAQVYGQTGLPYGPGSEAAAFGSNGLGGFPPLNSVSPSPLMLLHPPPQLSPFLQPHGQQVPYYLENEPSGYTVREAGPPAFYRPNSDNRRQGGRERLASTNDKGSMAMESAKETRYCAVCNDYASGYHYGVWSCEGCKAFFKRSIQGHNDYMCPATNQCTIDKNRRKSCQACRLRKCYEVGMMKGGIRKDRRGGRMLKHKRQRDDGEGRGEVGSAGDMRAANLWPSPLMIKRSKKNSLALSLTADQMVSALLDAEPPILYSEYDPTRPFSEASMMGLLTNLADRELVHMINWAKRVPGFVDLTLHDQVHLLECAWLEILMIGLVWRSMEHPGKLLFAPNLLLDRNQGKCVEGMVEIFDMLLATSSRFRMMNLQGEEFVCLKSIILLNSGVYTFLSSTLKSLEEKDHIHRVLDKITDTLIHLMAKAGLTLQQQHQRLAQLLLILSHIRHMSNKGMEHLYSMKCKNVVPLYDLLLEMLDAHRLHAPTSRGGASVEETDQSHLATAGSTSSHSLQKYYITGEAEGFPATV

Consider `Cc1ccc(C(=O)CSC2=C(C#N)C(c3ccco3)CC(=O)N2)c(C)c1` (stereo unspecified), for which the inhibition of ligand binding runs as follows: (at 10 µM) 49% (inactive); (binding inhibition, at 0.1 µM) 53%.
As for `Oc1ccc(-c2cn3cc(C(F)(F)F)ccc3n2)cc1`, the inhibition of ligand binding was 29% (inactive) (at 10 µM) and 7% (binding inhibition, at 0.1 µM).
As to `CCCOc1ccc(-c2nn(-c3ccccc3)cc2/C=C2\SC(N)=NC2=O)cc1`, the inhibition of ligand binding (at 10 µM) was 50% (inactive) and the inhibition of ligand binding (binding inhibition, at 0.1 µM) stood at 13%.
As to `Cc1cc(Cl)ccc1OCC(=O)OC(C)C(=O)N(C)C` (stereo unspecified), the inhibition of ligand binding (at 10 µM) was 30% (inactive) and the inhibition of ligand binding (binding inhibition, at 0.1 µM) was found to be 53%.
Take `Brc1cc2c(cc1C1Nc3ccccc3C3C=CCC31)OCO2` (stereo unspecified): the inhibition of ligand binding was 0% (inactive) (at 10 µM) and 14% (binding inhibition, at 0.1 µM).
For `Cc1ccc2c(c1)c(=O)c1c3n2CCN(C(=O)CCl)C3CC1` (stereo unspecified), the inhibition of ligand binding reads like this: (at 10 µM) 21% (inactive); (binding inhibition, at 0.1 µM) 26%.
The like results for `COc1ccc(/C=N/NC(=O)c2nc(-c3ccccc3)cc(-c3ccccc3)n2)cc1O` were, in that order, 56% (active) and 97%.
Turning to `Nc1ccc2nc(-c3ccc(N)c(Cl)c3)[nH]c2c1`, the inhibition of ligand binding by setting is: (at 10 µM) 31% (inactive); (binding inhibition, at 0.1 µM) 12%.
As for `CCc1nc(N)nc(N)c1-c1ccc(Cl)cc1`, the inhibition of ligand binding (at 10 µM) was 26% (inactive) and the inhibition of ligand binding (binding inhibition, at 0.1 µM) stood at 25%.
With `c1ccc(-c2nnc3sc(Cc4cccs4)nn23)cc1`, the inhibition of ligand binding (at 10 µM) is 28% (inactive) and the inhibition of ligand binding (binding inhibition, at 0.1 µM) worked out at 13%.
The like results for `CC1(C)OC(C)(C)/C(=C/Nc2ccc(O)cc2)C1=O` were, in that order, 10% (inactive) and 12%.
Regarding `Cc1ccc(C)c(/C(O)=C2/C(=O)C(=O)N(CCN3CCOCC3)C2c2ccco2)c1` (stereo unspecified), the inhibition of ligand binding runs as follows: (at 10 µM) 0% (inactive); (binding inhibition, at 0.1 µM) 52%.
For `CCOC(=O)CSc1nn(C)c(=S)s1` the same measures were 52% (inactive) and 38%.
As to `COc1ccc2c(c1)c(=O)oc1cc(OCC(=O)NC3CCCCC3)ccc12`, the inhibition of ligand binding runs as follows: (at 10 µM) 60% (inactive); (binding inhibition, at 0.1 µM) 60%.
As for `C/C(N)=C(/C#N)C(=O)CSc1nnc(Cc2ccccc2F)n1N`, the inhibition of ligand binding is, setting by setting: (at 10 µM) 0% (inactive); (binding inhibition, at 0.1 µM) 3%.
In the case of `COC(=O)c1ccc2c(=O)n(CC3CCCO3)c(SCC(=O)Nc3ccccc3Cl)nc2c1` (stereo unspecified), the inhibition of ligand binding (at 10 µM) is 45% (inactive) and the inhibition of ligand binding (binding inhibition, at 0.1 µM) was found to be 37%.
Consider `O=C(Nc1ccc(O)cc1)C1CC=CCC1` (stereo unspecified), for which the inhibition of ligand binding (at 10 µM) was 6% (inactive) and the inhibition of ligand binding (binding inhibition, at 0.1 µM) stood at 9%.
For the compound `Clc1ccc(Sc2cc(N3CCOCC3)nc(-c3ccccc3)n2)cc1`, the inhibition of ligand binding (at 10 µM) was 41% (inactive) and the inhibition of ligand binding (binding inhibition, at 0.1 µM) amounted to 25%.
In the case of `Nc1ccc(-c2nc3ccc(C(=O)O)cc3s2)cc1`, the inhibition of ligand binding (at 10 µM) is 0% (inactive) and the inhibition of ligand binding (binding inhibition, at 0.1 µM) was determined as 42%.
In the case of `COc1ccc2c(c1)c(=O)oc1cc(OCC(=O)N3CCC(C)CC3)ccc12`, the inhibition of ligand binding (at 10 µM) is 0% (inactive) and the inhibition of ligand binding (binding inhibition, at 0.1 µM) worked out at 26%.
As to `Cc1ccc(-c2nn3c(C)nnc3s2)cc1NC(=O)COc1ccc(Cl)cc1`, the inhibition of ligand binding is 38% (inactive) (at 10 µM) and 42% (binding inhibition, at 0.1 µM).
As for `COc1cc(OC)cc(C(=O)NC2CCN(C(=O)N3c4ccccc4Sc4ccccc43)CC2)c1`, the inhibition of ligand binding (at 10 µM) is 6% (inactive) and the inhibition of ligand binding (binding inhibition, at 0.1 µM) turned out to be 22%.
In the case of `Cc1ccc(C(=O)NCC(=O)OCC(=O)c2c(N)n(C)c(=O)n(C)c2=O)s1`, the inhibition of ligand binding reads like this: (at 10 µM) 14% (inactive); (binding inhibition, at 0.1 µM) 5%.
On to `COc1ccccc1-c1nnc2sc(-c3cnccn3)nn12`, for which the inhibition of ligand binding runs as follows: (at 10 µM) 52% (inactive); (binding inhibition, at 0.1 µM) 3%.
Turning to `COc1cccc2cc3c(=O)n(-c4ccccc4)nc-3oc12`, the inhibition of ligand binding is 47% (inactive) (at 10 µM) and 23% (binding inhibition, at 0.1 µM).
For `COc1ccc(C(N)CCc2ccc(C)o2)cc1` (stereo unspecified), the inhibition of ligand binding (at 10 µM) was 30% (inactive) and the inhibition of ligand binding (binding inhibition, at 0.1 µM) came out at 39%.
As to `COc1cccc([C@@H]2Oc3ccc(OC)cc3C(=O)[C@H]2O)c1`, the inhibition of ligand binding runs as follows: (at 10 µM) 37% (inactive); (binding inhibition, at 0.1 µM) 43%.
For `Cc1ccc(S(=O)(=O)N2CCCCC2)cc1C(=O)Nc1ncn[nH]1` the same measures were 21% (inactive) and 7%.
For `CC1(C)CC(=O)c2c(oc3cc(O)c(O)cc23)C1` the same measures were 20% (inactive) and 54%.
With `Cc1ccc(Nc2nnc(SCC(=O)NCc3ccco3)s2)cc1`, the inhibition of ligand binding was 10% (inactive) (at 10 µM) and 12% (binding inhibition, at 0.1 µM).
For `O=C(COC(=O)CCC(=O)c1cccs1)NCc1ccco1`, the inhibition of ligand binding was 42% (active) (at 10 µM) and 74% (binding inhibition, at 0.1 µM).
As for `CC12CCC(=O)N1C(C(=O)OCC(=O)Nc1sccc1C#N)CS2` (stereo unspecified), the inhibition of ligand binding by setting is: (at 10 µM) 47% (active); (binding inhibition, at 0.1 µM) 89%.
`Oc1ccc(-c2csc(-c3c[nH]c4ccccc34)n2)c(O)c1`: the inhibition of ligand binding (at 10 µM) is 57% (inactive) and the inhibition of ligand binding (binding inhibition, at 0.1 µM) came to 45%.
Consider `O=S(=O)(NCc1csc(-c2cccnc2)n1)c1cccs1`, for which the inhibition of ligand binding (at 10 µM) is 22% (inactive) and the inhibition of ligand binding (binding inhibition, at 0.1 µM) was 5%.
For the compound `CCCc1nc2sc3ccccc3c(=O)c2c(=O)n1Cc1ccco1`, the inhibition of ligand binding by setting is: (at 10 µM) 42% (inactive); (binding inhibition, at 0.1 µM) 1%.
In the case of `O=C(NCc1ccco1)c1cc2c(s1)CSC2`, the inhibition of ligand binding (at 10 µM) is 24% (inactive) and the inhibition of ligand binding (binding inhibition, at 0.1 µM) came out at 25%.
The like results for `O=C(Cc1ccccc1)Nc1ccc2oc(-c3cccnc3)nc2c1` were, in that order, 32% (inactive) and 44%.
On to `CCO/C([O-])=N/c1c[n+](N2CCOCC2)no1`, for which the inhibition of ligand binding by setting is: (at 10 µM) 0% (inactive); (binding inhibition, at 0.1 µM) 12%.
On to `NNc1nc2sc3c(c2c(=O)[nH]1)CCc1ccccc1-3`, for which the inhibition of ligand binding was 55% (inactive) (at 10 µM) and 28% (binding inhibition, at 0.1 µM).
On to `NC(=O)c1c(NC(=O)c2cccs2)sc2c1CCCCCC2`, for which the inhibition of ligand binding was 0% (inactive) (at 10 µM) and 22% (binding inhibition, at 0.1 µM).
Turning to `Nc1ccc(-n2cnc3cc([N+](=O)[O-])ccc32)cc1`, the inhibition of ligand binding is, setting by setting: (at 10 µM) 41% (active); (binding inhibition, at 0.1 µM) 66%.
As for `COc1ccc(OC)c(N2C(=O)[C@@H]3C(c4ccccc4Cl)=NO[C@@H]3C2=O)c1`, the inhibition of ligand binding is 57% (inactive) (at 10 µM) and 24% (binding inhibition, at 0.1 µM).
The like results for `CCOc1cccc2cc(-c3nnc(NCc4ccco4)s3)c(=O)oc12` were, in that order, 47% (inactive) and 61%.
